Compound activity deposited in PubChem BioAssay by The Scripps Research Institute Molecular Screening Center.
hgDAF12 agonist = H. glycines DAF-12 receptor agonists, primary screen, cell-based, luminescence, HEK293, GAL4 fusion, UAS-luciferase; Nuclear hormone receptor DAF-12 (Heterodera glycines), GAL4 fusion; HEK293 GAL4-hgDAF12 UAS-luciferase reporter, agonist luminescence; normalized to butyrate control; activation, % at 6.8 µM; hit rate 1.8% among 370,000;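 active = activation above a cutoff set at the mean of all screened compounds plus 3 SD, cut at about 10% in these data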
DAX1 inh-1 = DAX1 (NR0B1) inhibitors, primary screen, cell-based, HEK293, Gal4-DAX1, luciferase luminescence | HEK293 Gal4-DAX1 luciferase reporter | inhibition, % at 6.75 µM | AID 504766, 2011 | hit rate 0.99% among 340,000;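 active = inhibition above the mean over all tested compounds plus 3 SD, cut at about 4.2% in these data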;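 also: inhibition shows as a rise in luminescence from relieved DAX1 repression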
ssDAF12 agonist = S. stercoralis DAF-12 nuclear receptor activators, primary screen, cell-based, luminescence, HEK293, GRIP1 co-expression, lit1-tk-luc. Nuclear hormone receptor DAF-12 (Strongyloides stercoralis). hit rate 1% among 370,000. activation, % at 6.8 µM. HEK293 ssDAF-12/GRIP1 lit1-tk-luc reporter; % of 3 µM dafachronic acid response;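 active = activation above the mean over all tested compounds plus 3 SD, cut at about 0.9% in these data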
AHR activator = AHR activators, primary screen, cell-based, luminescence, luciferase reporter, human; AID 2796, 2010; activation, % at 5 µM; hit rate 2.5% among 320,000; AHR-responsive luciferase reporter cells; Aryl hydrocarbon receptor (Homo sapiens), P35869; in the data active = activation above about 47%
Target sequence (P35869 whole entry, looked up): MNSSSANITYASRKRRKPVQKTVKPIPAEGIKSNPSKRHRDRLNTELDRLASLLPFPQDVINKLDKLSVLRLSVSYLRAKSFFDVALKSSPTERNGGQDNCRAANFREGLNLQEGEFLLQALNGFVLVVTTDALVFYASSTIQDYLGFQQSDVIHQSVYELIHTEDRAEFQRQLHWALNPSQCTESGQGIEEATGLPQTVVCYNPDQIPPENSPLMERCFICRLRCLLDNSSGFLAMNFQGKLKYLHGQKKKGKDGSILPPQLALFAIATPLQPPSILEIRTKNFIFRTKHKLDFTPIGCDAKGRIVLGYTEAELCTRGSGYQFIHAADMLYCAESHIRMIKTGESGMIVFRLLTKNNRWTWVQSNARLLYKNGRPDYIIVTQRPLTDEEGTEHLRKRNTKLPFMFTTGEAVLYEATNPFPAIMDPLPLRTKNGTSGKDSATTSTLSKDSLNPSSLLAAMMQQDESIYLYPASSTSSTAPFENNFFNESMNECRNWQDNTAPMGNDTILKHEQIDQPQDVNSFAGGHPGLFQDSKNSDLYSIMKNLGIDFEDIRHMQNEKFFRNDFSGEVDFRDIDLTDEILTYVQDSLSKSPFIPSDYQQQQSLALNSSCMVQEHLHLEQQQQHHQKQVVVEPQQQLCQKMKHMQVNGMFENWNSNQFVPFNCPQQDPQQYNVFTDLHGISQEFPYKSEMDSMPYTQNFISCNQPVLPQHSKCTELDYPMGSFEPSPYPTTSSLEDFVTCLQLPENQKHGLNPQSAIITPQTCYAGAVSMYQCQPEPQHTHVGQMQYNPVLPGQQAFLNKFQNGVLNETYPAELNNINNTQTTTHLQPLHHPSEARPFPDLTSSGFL
hcDAF12 agonist = H. contortus DAF-12 nuclear receptor activators, primary screen, cell-based, luminescence, HEK293, lit1-tk-luc reporter; activation, % at 6.8 µM; HEK293 hcDAF-12 lit1-tk-luc reporter; 0% DMSO, 100% Δ7-dafachronic acid; hit rate 1.4% among 370,000;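 active = activation above the mean of all tested compounds plus 3 SD, cut at about 5.5% in these data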
DAX1 inh-2 = DAX1 (NR0B1) inhibitors on StAR promoter, primary screen, cell-based, luminescence, SF-1 (NR5A1), full-length DAX-1. HEK293T StAR-luciferase reporter, SF-1/DAX-1 repression relief. inhibition, % at 6.8 µM. hit rate 1.1% among 370,000. AID 652010, 2013;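 active = inhibition above the mean over all tested compounds plus 3 SD, cut at about 3.6% in these data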;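 also: higher inhibition means more luminescence from relief of DAX-1 repression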
Numbers stand for hits; n = inactive; x = no result shown. The list is not random: actives were taken first. Their share in the collection is about 5.7%.

SMILES	hgDAF12 agonist	DAX1 inh-1	ssDAF12 agonist	AHR activator	hcDAF12 agonist	DAX1 inh-2
Fc1ccc(COc2ccc(C(=S)N3CCCC3)cc2)cc1	n	4.3	n	n	n	n
Cc1cc(/C=C(\C#N)c2nc3ccccc3[nH]2)c(C)n1C	n	n	n	55	n	n
CC1=C(C(=O)OCC2CCCO2)C(c2coc3ccc(Cl)cc3c2=O)C2=C(CCCC2=O)N1 (configuration not stated)	n	8.9	n	n	n	n
O=C(N/N=C/c1cccs1)c1cc(-c2ccc3ccccc3c2)n[nH]1	11	n	n	n	n	n
CCN(Cc1ccccc1)C(=O)Nc1c(Cl)cccc1Cl	n	x	n	x	n	n
Nc1n[nH]c(N)c1N=Nc1cccc(F)c1	n	n	n	n	n	n
COc1cc(CCCN2CCNC[C@@H]2Cc2ccc(O)cc2)cc(OC)c1OC	n	n	1.0	n	n	n
COc1ccc(Cl)cc1C(=O)N1CCN(Cc2ccc3c(c2)OCO3)CC1	n	n	n	n	n	n
COc1ccccc1NC(=O)c1nn(C)cc1Br	n	n	n	61	n	n
Cc1nc(Cl)nc(N(C)c2ccccc2)c1[N+](=O)[O-]	n	n	n	n	n	n
COc1cc(C(=O)N2CCN(C(=O)c3ccco3)CC2)c([N+](=O)[O-])cc1OC	n	n	n	n	n	n
Cn1c(=NC(=O)c2ccccc2[N+](=O)[O-])sc2cc(S(C)(=O)=O)ccc21	12	n	n	n	n	4.3
CC1(C(=O)NCCc2c[nH]c3ccccc23)CCN1CC1CCCCC1 (configuration not stated)	n	x	n	x	n	n
Cc1cc(/C=N/NC(=O)c2cccc(F)c2)c(C)n1-c1ccccc1	11.0	4.5	n	n	n	n
CN(C)S(=O)(=O)c1ccc(C(=O)Nc2nnc(SCC(=O)NCC3CCCO3)s2)cc1 (configuration not stated)	n	n	n	n	n	n
COCCOC(=O)C1=C(C)NC2=C(C(=O)CC(c3cccs3)C2)C1c1ccsc1 (configuration not stated)	n	n	n	50	n	n
COc1ccc(Cc2nnc(SCC(=O)c3c(N)n(C4CC4)c(=O)[nH]c3=O)o2)cc1	n	n	n	n	n	n
O=C(c1ccc(F)cc1)n1ccc2ccc(-c3ccc4ccn(Cc5ccccc5)c4c3)cc21	n	x	n	x	n	n
Cc1nn(-c2ccc(F)cc2)c2nc(N)c(C#N)c(-c3cccs3)c12	n	n	n	65	n	n
O=C(CSc1ccsc1[N+](=O)[O-])NCc1ccccc1	n	n	0.9	n	6.5	n
Cc1ccc(CNC(=O)C2CC(c3ccccc3F)=NO2)cc1 (configuration not stated)	n	n	n	n	n	n
Cn1cc(NC(=O)Nc2ccc(C(F)(F)F)cc2)c(C(F)(F)F)n1	n	n	n	n	n	n
COc1ccc([N+](=O)[O-])cc1NC(=O)CCS(=O)(=O)c1ccc(Br)cc1	n	n	n	n	n	n
C[C@H]1CN([C@@H](C)CO)C(=O)c2c(c3ccccc3n2C)-c2ccccc2CO[C@H]1CN(C)C(=O)Nc1cccc(F)c1	n	x	n	x	n	n
CC(=O)c1sc(NC(=O)c2ccc(C)c(C)c2)nc1C	13	6.2	n	n	n	n
CCOc1cc(C2NC(=O)CCC2[N+](=O)[O-])cc(Br)c1OCC (configuration not stated)	n	n	n	n	n	n
O=C(N/N=C\c1c(O)ccc2ccccc12)c1cncc(Br)c1	n	n	n	67	n	n
CC1(C)CC(=O)C=C(c2ccccc2-c2cccc(C(N)=O)c2)C1=O	n	x	n	x	n	n
Clc1ccc2oc(-c3ccccc3)cc(=NCCCN3CCOCC3)c2c1	16	n	n	x	n	n
C[C@H]1CN([C@@H](C)CO)C(=O)CCCn2cc(nn2)CO[C@@H]1CN(C)C(=O)NC1CCCCC1	n	x	n	x	n	4.1
